Assay outcomes from PubChem.
Most compounds without a hit are left out; they make up all but 6.1% or so of the library.
D1 agonist = agonists of human D1 dopamine receptor; P21728; HEK293 T-REx D1 cells, calcium flux, agonist mode; activation, % at 2 µM; actives 1% (n = 360,000); AID 504660; in the data active means activation above about 30%
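Tetracycline-induced HEK293 TREx D1 cells, force-coupled to calcium signalling, were dye-loaded with a no-wash calcium kit. Compound was pin-added after a 10 s baseline. Fluorescence was read kinetically at 1 cycle/s for 180 s, with calcium rises flagged as agonism.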
D1 antag = human D1 dopamine receptor antagonism. P21728. HEK293 TREx D1 cells, calcium flux, dopamine EC80; stronger effect = lower value. activity change, negative = inhibition, % at 10 µM. actives 3.2% (n = 360,000). AID 504652; in the data active means activity change below about -30%
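Kinetic fluorescence of a calcium dye serves as the read-out. D1-expressing Hek293 Trex cells, induced overnight at 30 C, are exposed to compound for 180 s before an EC80 dopamine addition, then read 180 s further.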
DRD3 agonist = agonists of human D3 dopamine receptor; D3R DiscoveRx beta-arrestin cells, luminescence, 90 min; max activation, %; actives 0.58% (n = 410,000); AID 652048; in the data active means max activation above about 30%
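Agonist-mode cell screen: cells plated at 1500/well and incubated overnight at 37 °C, then exposed to library compounds for 90 min at 37 °C. Detection reagent was added for 30–60 min at room temperature, and luminescence was read.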
ERG-DNA inh = inhibitors of human ERG Ets domain-DNA interaction; fluorescence polarization, His-ERG Ets domain / labelled DNA; Potency, µM (series often up to 76.9 µM), most hits filed as inhibitors; actives 0.028% (n = 370,000); active means well fitted inhibition curve with a large enough effect in the polarisation, with a control signal flat; the % refers to the polarisation;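 further: polarization taken with two DNA probes labelled with fluorescein and Texas red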
Target sequence (P11308 whole entry, looked up, the tested form may be a part): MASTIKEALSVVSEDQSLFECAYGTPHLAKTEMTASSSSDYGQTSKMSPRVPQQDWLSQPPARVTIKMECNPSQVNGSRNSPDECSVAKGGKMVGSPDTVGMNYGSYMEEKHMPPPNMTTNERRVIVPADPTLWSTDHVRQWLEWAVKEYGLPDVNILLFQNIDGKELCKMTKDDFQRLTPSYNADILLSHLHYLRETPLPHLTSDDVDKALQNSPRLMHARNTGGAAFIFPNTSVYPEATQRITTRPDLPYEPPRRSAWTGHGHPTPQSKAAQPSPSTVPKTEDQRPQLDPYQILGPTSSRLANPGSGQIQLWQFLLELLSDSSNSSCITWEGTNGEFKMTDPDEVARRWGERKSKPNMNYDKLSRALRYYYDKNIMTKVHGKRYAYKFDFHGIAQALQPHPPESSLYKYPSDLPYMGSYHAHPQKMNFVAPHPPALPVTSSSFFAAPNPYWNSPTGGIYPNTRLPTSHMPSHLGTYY
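His-tagged ERG Ets domain (1 uM in the protein solution; 300mM KCl, 50mM Tris-HCl, 1mM EDTA, 1mM DTT, pH 7.5) received compound, then a probe mix of 5 nM fluorescein-DNA and 100nM Texas-615-DNA. Fluorescence polarization was read for both dyes.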
DRD3 antagonist = blocks the human D3 dopamine receptor | P35462 | D3R cells, DiscoveRx beta-arrestin luminescence, antagonist mode; stronger effect = lower value | max response, negative = inhibition, % | actives 2.5% (n = 360,000); in the data active means max response below about -50%
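Cells plated overnight at 1500 cells/well, then exposed to library compounds with dopamine controls for 90 minutes at 37 degrees C. DiscoveRx reagent added for 30–60 minutes at room temperature; luminescence read, quantitative HTS format.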
D1 potentiator = human D1 dopamine receptor positive modulation; HEK293 TREx D1 cells, calcium flux, dopamine EC20 potentiation; potentiation, % at 10 µM; actives 0.036% (n = 360,000); AID 504651; in the data active means potentiation above about 30%
Each line names hits and unclear results; the compound was inactive in the other large screens; ! = a repeat was not active.

CC(=O)c1ccc(S(=O)(=O)N2CCN(CCOc3ccccc3)CC2)cc1	DRD3 antagonist -59 (no result: D1 agonist, D1 antag, D1 potentiator)
COc1ccc2cc3cc(C(=O)NCc4ccco4)oc3nc2c1	none
COc1ccccc1C(=O)Nc1ccnn1C1CCN(C(C)CSC)CC1 (stereo unspecified)	D1 antag -40
Cc1ccccc1N1CCN(CCC(=O)Nc2ccc(F)cc2)CC1	DRD3 antagonist -84
O=C1c2ccc3c4c(ccc(c24)C(=O)N1c1cccc(O)c1)CC3	none
CC(c1nnc(SCC(=O)Nc2cc([N+](=O)[O-])ccc2F)n1Cc1ccccc1)N(C)C (stereo unspecified)	none
CCCN(C#N)c1nc(NCC)nc(NC(C)C)n1	none
CCCOC(=O)CCCCCCCCC(O)CN1CCCCC1 (stereo unspecified)	D1 agonist 54, D1 antag -56
Cc1ccn2nc(C(=O)OCC(=O)N(CC(C)C)C3CCS(=O)(=O)C3)nc2n1 (stereo unspecified)	none
CC1(C)C(=O)NCCN1C(=O)c1ccc2nc(Cc3ccccc3F)oc2c1	ERG-DNA inh inconclusive
Cc1ccc(NC(=O)C(Cc2ccccc2)NS(=O)(=O)c2cccs2)cc1Cl (stereo unspecified)	D1 antag -42 (no result: DRD3 antagonist)
COc1ccc(N2C(=O)NC(NS(=O)(=O)c3ccc(NC(C)=O)cc3)(C(F)(F)F)C2=O)cc1 (stereo unspecified)	D1 antag -51!
Cc1ccc(-c2c(C)c(-c3ccc(F)cc3)nc(N)c2C#N)o1	D1 antag -31
Cc1ccc2occ(CC(=O)N(Cc3ccc(N(C)C)cc3)C3CCS(=O)(=O)C3)c2c1 (stereo unspecified)	D1 antag -43 (no result: DRD3 antagonist)
CC(C)NC(=O)/C(C#N)=C\c1ccc(N(C)C)o1	none
COc1ccc(NC(=O)c2cccc(N3C(=O)C4C5C=CC(C6CC56)C4C3=O)c2)c(OC)c1 (stereo unspecified)	D1 antag -39
O=C(COC(=O)CNC(=O)c1ccc(Cl)cc1)NC1CCCCCC1	none
CCOC(=O)c1ccc(COC(=O)CNC(=O)CNC(=O)Cc2ccccc2)cc1	none
CC(C)CCCCCCc1ccc(O)cc1	none (no result: D1 agonist, D1 antag, ERG-DNA inh, DRD3 antagonist, D1 potentiator)
CN(C)c1ccc2c3c(cccc13)C(=O)N(c1ccccc1)C2=O	none (no result: DRD3 agonist, ERG-DNA inh, DRD3 antagonist)
COc1ccccc1-c1cc(C(=O)N/N=C/c2cccs2)c2ccccc2n1	DRD3 antagonist -78
CCN(CC)CCOC(=O)c1ccc(Cl)cc1	DRD3 antagonist -83
CC1CCCN(CC(O)COc2ccc(-c3ccccc3)cc2)C1 (stereo unspecified)	D1 agonist 41.6, DRD3 antagonist inconclusive
COC(=O)c1ccc(COC(=O)CNS(=O)(=O)c2ccccc2)cc1	none
Cc1noc(-c2ccccc2)c1NC(=O)Nc1ccc2nc([C@H]3C[C@H](O)[C@@H](CO)O3)[nH]c2c1	none (no result: D1 agonist, D1 antag, ERG-DNA inh, D1 potentiator)
CS(=O)(=O)N1CCN(S(=O)(=O)c2ccccc2[N+](=O)[O-])CC1	none
CCc1cccc(NC(=O)Nc2ccc3c(c2)OCO3)c1	none
CCc1ccc2nc3sc(C(=O)O)cc3cc2c1	D1 agonist 255
CN(Cc1ccc(C#CCCO)cc1)CC1CCCN(CCc2ccc(Cl)cc2)C1 (stereo unspecified)	D1 antag -38
COc1cc(C(=O)N/N=C/c2ccsc2C)cc(OC)c1OC	DRD3 antagonist -53
CC(C)COc1cccc(-c2cc(C(=O)N/N=C/c3ccncc3)c3ccccc3n2)c1	DRD3 agonist 34
CCOC(=O)c1c(-c2ccccc2)csc1NC(=O)c1ccc(N2C(=O)CCC2=O)cc1	DRD3 agonist 57
COCCNC(=O)C1(C)Cc2c(-c3ccc(NC(C)=O)cc3)ccnc2O1 (stereo unspecified)	none (no result: D1 agonist, D1 antag, ERG-DNA inh, D1 potentiator)
Cn1cnnc1SCC(=O)NC1CCCN(Cc2ccc(Cl)cc2)C1 (stereo unspecified)	none
O=C(COC(=O)/C=C/c1cccc([N+](=O)[O-])c1)Nc1ccc(Cl)cn1	D1 antag -49
Cc1ccc(CN2C(=O)C(Cc3ccccc3)Nc3ncnc(N4CCOCC4)c32)cc1 (stereo unspecified)	DRD3 antagonist -58 (no result: D1 agonist, D1 antag, ERG-DNA inh, D1 potentiator)
CCOc1cc(CNCCc2ccc(S(N)(=O)=O)cc2)ccc1OCc1ccccc1	D1 agonist 35, D1 antag -45, DRD3 antagonist inconclusive
CN(C)S(=O)(=O)c1cccc(NC(=O)COC(=O)CCC(=O)c2cccs2)c1	D1 antag -34
O=C(NCc1ccccc1Cl)c1cccc(OC2CCN(C(=O)C3CC3)CC2)c1	none
CN(c1ccc(Cl)cc1)S(=O)(=O)c1nnc(NC(=O)c2ccco2)s1	DRD3 antagonist -72
O=C(CN1C(=O)C2CCCCC2C1=O)Nc1ccc(OC(F)F)c(Cl)c1 (stereo unspecified)	D1 antag -31.9
Cc1ccc(NC(=O)CSc2nnc(-c3ccco3)c(-c3ccco3)n2)cc1	DRD3 antagonist -60
COc1ccc(NC(=S)N/N=C2\CC(C)(C)Oc3ccc(OC)cc32)cc1	none
CCc1ccc(CN2C(=O)c3ccccc3C2C(=O)NCCc2ccc(OC)c(OC)c2)cc1 (stereo unspecified)	none (no result: DRD3 antagonist)
COCC(=O)N1CCCc2ccccc21	none
O=C(CCN1CCN(c2ccccc2F)CC1)Nc1ccccc1Cl	DRD3 antagonist inconclusive
COCCNCCCCOc1c(Cl)cc(C)cc1Br	DRD3 antagonist -84
Cc1cc(C)c(OCCN2CCCC2)c(Cl)c1	D1 antag -59
O=C(CCNC(=O)c1ccco1)NNC(=O)c1ccc(Br)cc1	none (no result: D1 agonist, D1 antag, D1 potentiator)
CC[C@]12c3[nH]c4cc(-c5ccco5)ccc4c3CCN1C(=O)[C@@H](CC(=O)NCCc1ccccn1)C[C@@H]2C(=O)N1CCN(C(=O)c2ccco2)CC1	none (no result: D1 agonist, D1 antag, D1 potentiator)
CCOc1ccc(Br)cc1CC(=O)O	none (no result: D1 agonist, D1 antag, D1 potentiator)
O=C(CC1C(=O)NCCN1C(=O)c1ccc(Cl)cc1)Nc1ccc(F)cc1 (stereo unspecified)	none
O=C(CCN1CCN(Cc2ccccc2)CC1)Nc1cccc(Cl)c1	DRD3 antagonist -59
O=C(COC(=O)c1ccc([N+](=O)[O-])cc1)Nc1ccc(Cl)cn1	D1 antag -37
CC(=O)c1cccc(NC(=O)CCNC(=O)c2ccccc2Cl)c1	none
O=C(NCc1ccc2c(c1)OCO2)c1c(-c2ccccc2)sc2ccccc12	DRD3 agonist 67 (no result: D1 agonist, D1 antag, D1 potentiator)
CN(C)C1=NCCN1CC1CCCCCC1	none
O=[N+]([O-])c1ccc(N2N=C(c3ccco3)CC2c2ccccc2)cc1 (stereo unspecified)	D1 agonist 50
Cc1cccc(NS(=O)(=O)c2cccc(C(=O)N3CCCCCC3)c2)c1	none
CC(C)C(=O)Nc1sc2c(c1C(N)=O)CCN(Cc1ccccc1)C2	none
COc1cccc(C(C(=O)NCc2ccccc2)N2CCN(CCN3CCOCC3)CC2)c1OC (stereo unspecified)	none (no result: D1 agonist, D1 antag, ERG-DNA inh, D1 potentiator)
O=C(COC(=O)c1ccccc1NS(=O)(=O)c1cccs1)NC1CCCCC1	D1 antag -55
